Experimental data as given in PubChem BioAssay AID504652 (National Center for Advancing Translational Sciences (NCATS), 2011).
Several values for one entry are separate records, joined by “and”; a condition that tells them apart may be missing. Equal values may be shown once. Hit rate of the full screen: of about 360,000 compounds, about 11,000 (3.1%) were called active. No stated cut-off is given here; in the data, active means activity change below about -30%; inactive means the rest. For the sample, actives were picked, then their nearest neighbours and some compounds at random. Some compounds were tested as several samples or in several runs, with calls that do not always agree.

molecular target: D(1A) dopamine receptor (Homo sapiens) (UniProt P21728); test: Antagonist of Human D 1 Dopamine Receptor: qHTS; details: HEK293 TREx D1 cells, calcium flux, dopamine EC80; at 10 µM; stronger effect = lower value
Sequence (P21728 whole entry, looked up): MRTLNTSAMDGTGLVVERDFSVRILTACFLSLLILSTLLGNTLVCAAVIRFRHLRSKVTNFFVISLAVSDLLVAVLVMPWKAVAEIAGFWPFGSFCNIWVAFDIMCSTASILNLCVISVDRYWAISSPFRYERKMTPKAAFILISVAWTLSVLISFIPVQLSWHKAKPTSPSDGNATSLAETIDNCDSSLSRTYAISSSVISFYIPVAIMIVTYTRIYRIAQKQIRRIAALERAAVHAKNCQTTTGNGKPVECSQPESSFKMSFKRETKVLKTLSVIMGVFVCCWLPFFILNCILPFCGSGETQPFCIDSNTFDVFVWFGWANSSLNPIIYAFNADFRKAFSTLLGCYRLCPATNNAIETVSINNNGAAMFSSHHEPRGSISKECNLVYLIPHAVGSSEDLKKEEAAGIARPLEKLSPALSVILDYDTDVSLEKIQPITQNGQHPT
Outline: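 Compound effects on dopamine-evoked calcium signalling were measured in tetracycline-induced HEK293 Trex D1 cells. Dopamine at EC80 followed a 180 s compound pre-read, and fluorescence was tracked kinetically for 180 s more.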
On the % scale 0 is the no-effect control and ±100 the full control effect.

Compound | activity change, negative = inhibition
CSc1ccccc1OCc1cc(C(=O)N(C)CCc2c(C)n[nH]c2C)no1 | -4.34% (inactive)
CCc1cccc(CC)c1NC(=O)Cn1c(=O)c(-c2cc(C)ccc2NC(C)=O)nc2ccccc21 | -15.1% (inactive)
Cc1ccc(NS(=O)(=O)c2ccc(C(C)(C)C)cc2)cn1 | -7.23% (inactive)
CCOC(=O)c1ccc(NC2=CC(c3ccc(OCC)cc3)N(c3ccc(C(=O)OCC)cc3)C2=O)cc1 (configuration not stated) | -6.51% (inactive)
CCCS(=O)(=O)c1ncc(Cl)c(C(=O)Nc2scc(-c3ccccc3)c2C(=O)OCC)n1 | -10.7% (inactive)
COc1ccc(CCNC(=O)c2ccccc2-c2ccccc2C(=O)O)cc1OC | 0.57% (inactive)
O=C(Nc1cc(-c2nc3ccccc3o2)ccc1Cl)c1cc([N+](=O)[O-])ccc1N1CCOCC1 | -2.21% (inactive)
Cc1nn(Cc2ccc(C(=O)N3N=C(C(F)F)CC3(O)C(F)F)cc2)c(C)c1[N+](=O)[O-] (configuration not stated) | -31.2% (active)
O=C(Nc1ccccc1Br)c1cc(CN2CCCC2)on1 | -3.7% (inactive)
CC(NC(=O)Nc1ccccc1)c1ccccc1 (configuration not stated) | 5.33% (inactive)
CC(C)c1ccc(NC(=O)Cn2c3ncccc3c(=O)n2-c2ccccc2)cc1 | -16.2% (inactive)
Cc1ccccc1CNC(=O)c1ccc(NC(=O)N2CCCCc3ccccc32)cc1 | 12.4% (inactive)
CCC(=O)OCc1c(C(F)(F)F)nn(C)c1Oc1cccc(C(F)(F)F)c1 | -39.6% (active)
CCC(C)Nc1oc(-c2ccc(COc3ccc(Cl)cc3)o2)nc1C#N (configuration not stated) | -2.28% (inactive)
COc1ccccc1CNC(=O)COc1ccc(C)nc1[N+](=O)[O-] | 4.17% (inactive)
CCOC(=O)c1cc(NC(=O)c2ccc(Cl)cc2)c(=O)oc1-c1ccccc1 | -34.6% (active)
COc1ccc(NC(=O)Nc2ccc3nsnc3c2)cc1 | -36.6% (active)
CC(=O)N1CCCc2cc(S(=O)(=O)N3CCC(C(=O)NCc4ccc(C)cc4)CC3)ccc21 | 12.1% (inactive)
CCc1ccc2oc(-c3ccc(C)c(NC(=O)/C=C/c4ccco4)c3)nc2c1 | -0.213% (inactive)
COc1cc(NC(=O)CCS(=O)(=O)c2ccc3c(c2)oc(=O)n3C)cc(OC)c1 | -5.28% (inactive)
COc1ccccc1CNS(=O)(=O)c1cc2c3c(c1)CCC(=O)N3CCC2 | -53% (active)
COc1cccc(NC(=O)CN2C(=O)c3ccccc3Sc3ncccc32)c1 | 5.53% (inactive)

Compound | activity change, negative = inhibition
Cc1cccc(-c2nnc(SCC(=O)N3CCCc4ccccc43)o2)c1 | -12.2% (inactive)
Cc1ccc(NC(=O)Cn2c(=O)n(-c3ccccc3)c(=O)c3c4c(sc32)CCCC4)cc1 | -4.05% (inactive)
CCc1ccc(Sc2cc(C(=O)NCCCOC(C)C)c3ccccc3n2)cc1 | 9.99% (inactive)
CCCCOC(=O)c1[nH]c(C)c(C(=O)OC)c1C | -0.924% (inactive)
Cc1ccc(S(=O)(=O)N(CC(=O)Nc2ccc(Cl)cc2Cl)c2ccccc2C)cc1 | -14.7% (inactive)
O=C(Nc1ccc2c(c1)OCCO2)C1CCCC1 | -32.7% (active)
COC(=O)c1cnn(-c2ccc(C(=O)Nc3ccc(OC(F)(F)F)cc3)cc2)c1N | -10.8% (inactive)
CCc1cc2c(cc3c(=O)n(CC(=O)NCCc4ccc(OC)c(OC)c4)ncn32)s1 | -0.482% (inactive)
O=C(CSc1ncc(CO)n1Cc1ccc(F)cc1)NCc1ccco1 | -2.59% (inactive)
CCn1c(C(=O)Nc2cc(Cl)ccc2C)cc2sc(Cl)cc21 | -0.309% (inactive)
O=C(CSc1nccn1Cc1ccc(F)cc1)NCc1ccccc1 | 9.06% (inactive)
CNc1nnc(-c2ccco2)s1 | -6.48% (inactive)
Cc1cc(C(=O)NC2CCN(Cc3ccccc3)CC2)n[nH]1 | -5.73% (inactive)
COc1cc(OC)c(-n2c(C)cc(C=O)c2C)cc1Cl | 14.6% (inactive)
Cc1cccc(C(=O)Nc2ccc(-c3nc4ncccc4o3)cc2C)c1 | -4.33% (inactive)
Cc1ccc2[nH]cc(CCNC(=O)C3CCCCC3)c2c1 | -23.8% (inactive)
CCOC(=O)C1CCCN(C(=O)c2ccc(-n3ccc4ccccc43)s2)C1 (configuration not stated) | -9.46% (inactive)
Cn1c(Nc2ccccc2)cc(=O)n(C)c1=O | 4.71% (inactive)
Cc1cccc(NC(=O)c2nnn(CC(=O)Nc3ccc(C(C)C)cc3)c2N)c1C | 5.98% (inactive)
CCC(C(=O)Nc1ccc(C(C)C)cc1)c1ccccc1 (configuration not stated) | -50.8% (active)
C#CCOCCOCCOCCNc1nc(N2CCN(C(=O)[C@H](C(C)C)n3cc(CCO)nn3)CC2)nc(N2CCN(C(=O)[C@H](C(C)C)n3cc(CCO)nn3)CC2)n1 | 7.62% (inactive)
CCCOc1ccc(C(=O)Nc2ccc3oc(-c4cccc(Cl)c4Cl)nc3c2)cc1 | 6.25% (inactive)

Compound | activity change, negative = inhibition
CCc1ccccc1NC(=O)CSc1nnc(-c2ccncc2)o1 | 7.4% (inactive)
CN1CCN(C2=NCCO2)CC1 | -33% (active)
CCCCNC(=O)CSc1nccn1Cc1ccccc1 | 23.5% (inactive)
COc1ccc2[nH]c3c(c2c1)CCN(C(=O)CCC1CCCC1)C3c1ccc(F)cc1 (configuration not stated) | -3.48% (inactive)
Cc1ccc(Cn2c(C)c3cnn(CC(=O)NCc4ccccc4)c(=O)c3c2C)cc1 | -2.69% (inactive)
CN1C(=O)c2[nH]nc(-c3ccc(F)cc3)c2C1c1ccccn1 (configuration not stated) | -12.2% (inactive)
O=C(Nc1c(-c2ccc(F)cc2)nc2ccccn12)c1cccc(F)c1 | -0.545% (inactive)
COc1ccc2cc(CNc3ccc(OC)c(OC)c3)c(=O)n(CC(=O)Nc3ccccc3F)c2c1 | -14.2% (inactive)
O=C(NC1CCN(Cc2ccccc2)CC1)c1ccc(Oc2cc(Cl)cc(Cl)c2)o1 | -10.1% (inactive)
CC1CCCN(c2csc3ccc(F)cc3c2=O)C1 (configuration not stated) | -8.32% (inactive)
S=C(NCC1COc2ccccc2O1)Nc1ccc(Br)cc1 (configuration not stated) | -47.7% (active)
Cc1ccc(-c2nc(C#N)c(NCCCn3ccnc3)o2)cc1 | 5.54% (inactive)
COC(=O)c1ccc(NC(=O)CCc2c(C)nn(-c3ccc(N4CCCC4)nn3)c2C)cc1 | -3.84% (inactive)
O=C(CSc1nc2[nH]ncc2c(=O)[nH]1)Nc1ccc(F)cc1 | -21.9% (inactive)
CCCC12CN3CC(C)(CN(C1)C3c1ccccc1Cl)C2=O (configuration not stated) | -3.8% (inactive)
Cc1nc(CNS(=O)(=O)c2ccc(Oc3ccccc3)cc2)cs1 | -42.6% (active)
Cc1ccc(-n2ncc(C(=O)N(C)Cc3ccccc3)c2-n2cccc2)cc1 | -9.92% (inactive)
Cc1ccc(C(=O)NC(=S)Nc2ccc(N3CCOCC3)cc2)cc1 | -12.4% (inactive)
CCC(C(=O)Nc1cc(OC)ccc1OC)n1c(=O)c(C(F)(F)F)nc2ccccc21 (configuration not stated) | -23.6% (inactive)
COc1ccc2c(c1)CCc1c(C(=O)Nc3cc(C)ccc3O)noc1-2 | -13.5% (inactive)
O=c1cc(Cn2nnc(-c3ccc(Cl)cc3)n2)nc2sccn12 | -32.8% (active)
O=C(NCc1ccncc1)c1ccc(NS(=O)(=O)c2cccc([N+](=O)[O-])c2)cc1 | -49% (active)

Compound | activity change, negative = inhibition
O=C(CN1CCN(c2ccc(F)cc2)CC1)Nc1cccc(C(F)(F)F)c1 | -2.58% (inactive)
Cc1nc2cc(NC(=O)Nc3cccc(F)c3)ccc2n1C | -4.15% (inactive)
O=C(Nc1ccc2nc(SCC(=O)N3CCCc4ccccc43)sc2c1)c1ccc(F)cc1 | -9.64% (inactive)
Cn1c(COc2ccccc2C(C)(C)C)nc2ccccc21 | -65.7% (active)
Cc1cccc(N2CCN(C(=O)CCS(=O)(=O)c3ccc4c(c3)NC(=O)C(C)S4)CC2)c1C (configuration not stated) | -41.4% (active)
Cn1c(=N)n(CC(O)c2cccs2)c2ccccc21 (configuration not stated) | -34.7% (active)
CCc1nn(CCCN2CCN(c3cccc(Cl)c3)CC2)c(=O)n1CCOc1ccccc1 | -25.8% (inactive) and -41.5% (active)
CC1CCN(c2ccc(C(=O)NCc3ccc4c(c3)OCO4)cc2[N+](=O)[O-])CC1 | -7.43% (inactive)
O=C(CCC1N=C2c3ccccc3N=C(SCc3ccccc3F)N2C1=O)NCCc1ccccc1 (configuration not stated) | 14.5% (inactive)
CCOC(=O)c1cnc(-n2nc(C)cc2C)nc1NNc1cc(C)nc(-c2ccccc2)n1 | -5.98% (inactive)
O=C(CSc1ncn[nH]1)Nc1nc(-c2cccc([N+](=O)[O-])c2)cs1 | -1.2% (inactive)
CCOc1ccccc1NC(=O)CCn1cnnn1 | -17.8% (inactive)
COc1ccc(CN(C)C(=O)Cc2ccsc2)c(OC)c1OC | -6.5% (inactive)
Cc1ccc(C)c(CN2C(=O)c3ccccc3S(=O)c3ccc(C(=O)N4CCOCC4)cc32)c1 (configuration not stated) | 1.36% (inactive)
COc1ccc(N2CCN(S(=O)(=O)c3ccc4c(c3)N(C(C)=O)CCO4)CC2)cc1 | -18% (inactive)
CSc1ccc(C2C(C(=O)Nc3ccccc3)=C(C)Nc3nc4ccccc4n32)cc1 (configuration not stated) | 3.8% (inactive)
COc1ccc(-c2cn3nc(N4CCC(C(=O)Nc5cccc(C)c5C)CC4)sc3n2)cc1 | -7.07% (inactive)
Cc1cccc(CSc2nc3c(c(=O)n2C)SCC3)c1 | -31.4% (active)
COc1ccc(CCNC(=O)CCc2c(C)nc3c(c(C)nn3-c3ccc(C)c(C)c3)c2C)c(OC)c1OC | -6.08% (inactive)
CNc1ccc(-c2nc(-c3ccccc3C)no2)cc1[N+](=O)[O-] | -6.85% (inactive)
COCCNC(=O)c1ccc(N2CCC3(CC2)OCCO3)c([N+](=O)[O-])c1 | -74.3% (active)
